Calls of active or inactive are those of the source.

Assay [1] concerns PRMT1 (protein arginine N-methyltransferase 1). The assay can be described thus: small molecules binding arginine methyltransferase PRMT1 – biochemical, small-molecule microarray, 635 nm fluorescence, primary screen (AID 1088).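 Also: binding of Prmt1 protein to compounds spotted on small-molecule microarray slides.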 The conditions noted are these: higher = more signal.
A short description of assay [2]: growth effects on S. cerevisiae YJM789 – YJM789 clinical isolate, OD600, 24 h, basal, primary screen (AID 1089).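 Also: growth of clinical yeast isolate S. cerevisiae YJM 789 seeded 1000 cells per well; test concentration not given here.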 To be noted: higher = more signal, called active from +8 up or from −8 down.
Assay [3] can be described thus: S. pombe growth modifiers, basal conditions – strain 972, OD600, 24 h, no modulator, primary screen (AID 1090).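 Also: basal condition with compound alone and no growth modifier present; test concentration not given here.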 The conditions noted are these: S. pombe 972 growth, higher = more signal, called active from +8 up or from −8 down.
Assay [4] in a line: budding yeast growth modifiers under rapamycin – strain BY4716, OD600, 96 h, primary screen (AID 1091). Also: test concentration not given here. To be noted: S. cerevisiae BY4716 + rapamycin, higher = more signal, called active from +8 up or from −8 down.
The target in assay [5] is Torsin-1A-interacting protein 2 (Homo sapiens) (UniProt Q8NFQ8). Nature of the assay: small molecules binding lysate-expressed LULL1 – cell lysate, human LULL1 lysate, 635/667 nm fluorescence, primary screen (AID 1092).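 Also: probe is lysate of COS7 cells overexpressing human LULL1; score merges per-feature 667 nm fluorescence with signal-to-noise.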 The conditions noted are these: small-molecule microarray, hLULL1 lysate binding, 635 nm fluorescence; higher = more signal.
Chain of Torsin-1A-interacting protein 2 (Homo sapiens) (Q8NFQ8 whole entry, looked up): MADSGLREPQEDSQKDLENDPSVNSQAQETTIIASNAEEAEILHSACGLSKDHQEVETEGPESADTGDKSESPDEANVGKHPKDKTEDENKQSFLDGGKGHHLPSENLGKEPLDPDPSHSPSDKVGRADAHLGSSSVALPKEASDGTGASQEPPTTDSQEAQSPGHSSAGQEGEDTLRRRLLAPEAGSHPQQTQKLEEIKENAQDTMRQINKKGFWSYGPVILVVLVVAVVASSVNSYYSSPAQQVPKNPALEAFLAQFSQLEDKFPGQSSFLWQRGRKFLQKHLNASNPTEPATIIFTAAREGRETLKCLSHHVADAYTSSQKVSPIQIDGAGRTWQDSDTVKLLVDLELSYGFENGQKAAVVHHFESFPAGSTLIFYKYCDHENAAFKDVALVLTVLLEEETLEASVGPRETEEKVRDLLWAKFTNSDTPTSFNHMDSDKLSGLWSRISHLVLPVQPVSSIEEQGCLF
The nature of assay [6]: optical density change of DRC41 E. coli – strain DRC41, OD650, 24 h, E. coli filamentation project, primary screen (AID 1093).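 Also: MC1000 strain lacking acrAB efflux and sulA so SOS filamentation is blocked; test concentration not given here.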 To be noted: E. coli DRC41 growth, higher = more signal, called active from +8 up or from −8 down.
Assay [7] can be described thus: probe aLefty2 binding to arrayed compounds – biochemical, biotinylated probe, 635/667 nm fluorescence, primary screen (AID 1094).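 Also: score merges spot fluorescence near 667 nm with spot signal-to-noise ratio.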 The conditions noted are these: small-molecule microarray, higher = more signal.
Assay [8] has as its system Noggin (protein binding on small-molecule microarray). Nature of the assay: small molecules binding Noggin protein – biochemical, 635/667 nm fluorescence, primary screen (AID 1095).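 Also: score merges 667 nm feature fluorescence with signal to noise over triplicate slides.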 To be noted: 635 nm fluorescence, higher = more signal.
Assay [9] deals with Neurogenic locus notch homolog protein 3 (Homo sapiens) (UniProt Q9UM47). The assay can be described thus: small molecules binding NOTCH3 protein – biochemical, 635/667 nm fluorescence, primary screen (AID 1096). The conditions noted are these: small-molecule microarray, 635 nm fluorescence, higher = more signal.
Chain of Neurogenic locus notch homolog protein 3 (Homo sapiens) (Q9UM47 whole entry, looked up): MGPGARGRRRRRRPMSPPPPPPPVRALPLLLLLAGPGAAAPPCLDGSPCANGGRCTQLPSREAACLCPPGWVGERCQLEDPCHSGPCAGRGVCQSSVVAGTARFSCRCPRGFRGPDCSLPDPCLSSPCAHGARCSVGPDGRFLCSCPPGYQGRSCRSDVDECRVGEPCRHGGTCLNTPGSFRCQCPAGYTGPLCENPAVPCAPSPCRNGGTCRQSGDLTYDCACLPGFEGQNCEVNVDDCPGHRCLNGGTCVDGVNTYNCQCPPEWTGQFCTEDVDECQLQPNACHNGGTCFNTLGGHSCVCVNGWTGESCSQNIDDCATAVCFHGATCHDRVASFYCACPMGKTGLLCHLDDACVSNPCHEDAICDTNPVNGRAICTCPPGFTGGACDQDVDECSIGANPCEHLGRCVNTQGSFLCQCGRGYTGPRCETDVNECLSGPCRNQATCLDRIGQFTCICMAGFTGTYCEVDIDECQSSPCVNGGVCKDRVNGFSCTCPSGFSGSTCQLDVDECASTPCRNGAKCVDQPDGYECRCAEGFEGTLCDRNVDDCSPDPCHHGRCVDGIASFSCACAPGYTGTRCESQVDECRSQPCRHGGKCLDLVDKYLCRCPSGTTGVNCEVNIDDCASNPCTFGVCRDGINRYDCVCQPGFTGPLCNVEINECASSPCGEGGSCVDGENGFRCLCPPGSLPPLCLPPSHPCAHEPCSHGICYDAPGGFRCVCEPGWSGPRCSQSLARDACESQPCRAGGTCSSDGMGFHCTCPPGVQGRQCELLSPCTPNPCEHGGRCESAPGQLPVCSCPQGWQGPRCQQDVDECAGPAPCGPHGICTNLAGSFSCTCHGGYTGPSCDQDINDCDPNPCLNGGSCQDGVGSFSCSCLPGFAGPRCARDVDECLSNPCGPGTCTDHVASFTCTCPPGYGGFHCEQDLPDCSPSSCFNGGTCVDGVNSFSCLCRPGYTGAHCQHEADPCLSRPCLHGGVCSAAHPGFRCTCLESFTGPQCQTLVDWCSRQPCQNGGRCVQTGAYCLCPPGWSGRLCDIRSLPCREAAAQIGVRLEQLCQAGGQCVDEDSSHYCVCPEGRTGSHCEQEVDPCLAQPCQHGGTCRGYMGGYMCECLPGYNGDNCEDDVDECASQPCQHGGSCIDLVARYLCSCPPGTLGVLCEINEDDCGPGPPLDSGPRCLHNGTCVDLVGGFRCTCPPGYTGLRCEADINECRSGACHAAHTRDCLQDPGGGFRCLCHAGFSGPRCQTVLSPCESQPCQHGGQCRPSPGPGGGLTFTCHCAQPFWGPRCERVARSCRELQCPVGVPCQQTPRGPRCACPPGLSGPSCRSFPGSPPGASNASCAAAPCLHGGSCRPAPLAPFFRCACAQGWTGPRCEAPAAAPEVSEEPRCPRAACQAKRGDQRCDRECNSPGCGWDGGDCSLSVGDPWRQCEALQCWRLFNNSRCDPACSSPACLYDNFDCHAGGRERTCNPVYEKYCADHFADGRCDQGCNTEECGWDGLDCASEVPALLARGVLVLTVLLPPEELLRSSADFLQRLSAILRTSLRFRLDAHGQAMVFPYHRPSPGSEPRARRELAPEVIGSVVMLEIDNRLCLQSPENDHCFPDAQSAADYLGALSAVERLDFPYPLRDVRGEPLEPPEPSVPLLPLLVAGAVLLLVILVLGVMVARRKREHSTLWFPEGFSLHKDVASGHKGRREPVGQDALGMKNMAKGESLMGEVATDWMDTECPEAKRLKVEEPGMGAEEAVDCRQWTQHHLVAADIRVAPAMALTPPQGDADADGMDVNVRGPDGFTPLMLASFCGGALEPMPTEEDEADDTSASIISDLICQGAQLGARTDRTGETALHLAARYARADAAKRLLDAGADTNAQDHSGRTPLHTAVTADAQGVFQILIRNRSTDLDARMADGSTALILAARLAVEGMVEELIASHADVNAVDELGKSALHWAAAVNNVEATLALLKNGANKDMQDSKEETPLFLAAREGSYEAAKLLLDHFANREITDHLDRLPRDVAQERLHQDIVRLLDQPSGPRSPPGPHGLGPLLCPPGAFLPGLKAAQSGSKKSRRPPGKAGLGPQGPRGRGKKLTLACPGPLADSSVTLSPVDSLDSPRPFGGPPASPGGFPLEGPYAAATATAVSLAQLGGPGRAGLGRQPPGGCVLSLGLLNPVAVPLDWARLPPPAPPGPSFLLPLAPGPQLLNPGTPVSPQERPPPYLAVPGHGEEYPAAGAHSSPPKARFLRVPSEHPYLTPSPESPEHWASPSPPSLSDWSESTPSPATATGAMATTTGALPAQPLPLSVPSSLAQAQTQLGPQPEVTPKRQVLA
The nature of assay [10]: probe aEGFR binding to arrayed compounds – biochemical, biotinylated probe, 635/667 nm fluorescence, primary screen (AID 1097).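 Also: probe is a biotinylated anti-EGFR antibody binding compounds printed on slides; score combines fluorescence near 667 nm and signal to noise of each spot.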 To be noted: small-molecule microarray, higher = more signal.
In assay [11] the test system is Plasmodium falciparum Sir2 (PF13_0152, Sir2A). The assay can be described thus: Plasmodium falciparum Sir2A binding compounds – biochemical, small-molecule microarray, 635 nm fluorescence, primary screen (AID 1098).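 Also: score merges spot fluorescence intensity with its signal-to-noise ratio.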 The conditions noted are these: fluorescence 635 nm, higher = more signal.
A short description of assay [12]: probe aDKK1 binding to arrayed compounds – biochemical, biotinylated probe, 635/667 nm fluorescence, primary screen (AID 1099).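 Also: score merges 667nm spot fluorescence with signal to noise across triplicate slides; reference of the scale not given here.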 The conditions noted are these: small-molecule microarray, higher = more signal.
Assay [13] is described as follows: probe aCHRDL2 binding to arrayed compounds – biochemical, biotinylated probe, 635/667 nm fluorescence, primary screen (AID 1100). The conditions noted are these: small-molecule microarray, higher = more signal.
A short description of assay [14]: change in splice reporter luminescence, either direction, cell-based, HEK293, spliceosome inhibition project, primary screen (AID 1101).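 Also: HEK293 cells carrying a splicing-competent luciferase reporter gene; test concentration not given here.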 The conditions noted are these: HEK293 splicing luciferase reporter, 24 h, higher = more signal, called active from +8 up or from −8 down. (A reporter such as luciferase makes a cellular process visible.)
The target in assay [15] is Fibroblast growth factor 10 (Homo sapiens) (UniProt O15520). Nature of the assay: compounds binding fibroblast growth factor 10 – biochemical, small-molecule microarray, 635 nm fluorescence, primary screen (AID 1102). The conditions noted are these: FGF10 binding, fluorescence 635 nm, higher = more signal.
Chain of Fibroblast growth factor 10 (Homo sapiens) (O15520 whole entry, looked up): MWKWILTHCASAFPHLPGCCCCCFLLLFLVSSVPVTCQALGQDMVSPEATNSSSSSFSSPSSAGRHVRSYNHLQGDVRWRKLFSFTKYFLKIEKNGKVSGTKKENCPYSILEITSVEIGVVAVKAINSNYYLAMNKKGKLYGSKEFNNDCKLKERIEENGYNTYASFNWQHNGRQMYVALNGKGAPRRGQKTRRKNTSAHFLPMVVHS
The test system of assay [16] is glycogen synthase kinase-3 (GSK3A per assay name; protocol says GSK3B). Nature of the assay: compounds binding glycogen synthase kinase-3 – biochemical, small-molecule microarray, 635 nm fluorescence, GSK3A, primary screen (AID 1103). Also: the record names both GSK3A and GSK3B. The conditions noted are these: fluorescence 635 nm, higher = more signal.
Assay [17] concerns the target Epidermal growth factor receptor (Homo sapiens) (UniProt P00533). Nature of the assay: compounds binding epidermal growth factor receptor – biochemical, small-molecule microarray, 635 nm fluorescence, primary screen (AID 1104).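 Also: score merges 667 nm emission intensity with spot signal to noise over triplicate slides.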 To be noted: EGFR binding, higher = more signal.
In assay [18] the target is Follistatin-related protein 3 (Homo sapiens) (UniProt O95633). Nature of the assay: compounds binding follistatin-related protein 3 – biochemical, small-molecule microarray, 635 nm fluorescence, primary screen (AID 1105).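 Also: score merges emission near 667 nm and signal to noise per printed spot across three slides.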 To be noted: FSTL3 binding, higher = more signal.
Chain of Follistatin-related protein 3 (Homo sapiens) (O95633 whole entry, looked up): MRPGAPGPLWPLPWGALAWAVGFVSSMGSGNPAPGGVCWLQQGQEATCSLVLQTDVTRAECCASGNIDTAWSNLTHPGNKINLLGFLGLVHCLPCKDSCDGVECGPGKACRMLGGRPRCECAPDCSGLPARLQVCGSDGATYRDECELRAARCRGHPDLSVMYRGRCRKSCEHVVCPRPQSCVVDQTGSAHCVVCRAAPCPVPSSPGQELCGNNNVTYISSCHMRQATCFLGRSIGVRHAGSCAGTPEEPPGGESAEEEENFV
The target in assay [19] is Dickkopf-related protein 1 (Homo sapiens) (UniProt O94907). The assay can be described thus: small molecules binding DKK1 protein – biochemical, small-molecule microarray, 635 nm fluorescence scan, primary screen (AID 1106).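 Also: score merges emission near 667 nm with signal to noise over three replicate slides.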 The conditions noted are these: higher = more signal.
Chain of Dickkopf-related protein 1 (Homo sapiens) (O94907 whole entry, looked up): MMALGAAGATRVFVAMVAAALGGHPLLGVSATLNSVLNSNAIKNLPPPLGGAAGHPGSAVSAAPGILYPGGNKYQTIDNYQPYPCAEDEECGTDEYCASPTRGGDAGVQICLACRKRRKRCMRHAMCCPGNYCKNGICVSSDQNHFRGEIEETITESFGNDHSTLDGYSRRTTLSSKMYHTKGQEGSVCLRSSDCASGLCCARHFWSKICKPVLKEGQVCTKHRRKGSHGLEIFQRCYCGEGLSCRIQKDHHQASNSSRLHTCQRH
For assay [20], the system named is Inhibin beta A chain (activin A). The assay can be described thus: small molecules binding activin A – biochemical, small-molecule microarray, 635 nm fluorescence scan, primary screen (AID 1107).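 Also: mouse activin A protein probed at 4.33 µg/mL on printed slides; score merges bound-protein fluorescence near 667 nm with spot signal-to-noise.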 To be noted: INHBA, higher = more signal.

Chain of Epidermal growth factor receptor (Homo sapiens) (P00533 whole entry, looked up): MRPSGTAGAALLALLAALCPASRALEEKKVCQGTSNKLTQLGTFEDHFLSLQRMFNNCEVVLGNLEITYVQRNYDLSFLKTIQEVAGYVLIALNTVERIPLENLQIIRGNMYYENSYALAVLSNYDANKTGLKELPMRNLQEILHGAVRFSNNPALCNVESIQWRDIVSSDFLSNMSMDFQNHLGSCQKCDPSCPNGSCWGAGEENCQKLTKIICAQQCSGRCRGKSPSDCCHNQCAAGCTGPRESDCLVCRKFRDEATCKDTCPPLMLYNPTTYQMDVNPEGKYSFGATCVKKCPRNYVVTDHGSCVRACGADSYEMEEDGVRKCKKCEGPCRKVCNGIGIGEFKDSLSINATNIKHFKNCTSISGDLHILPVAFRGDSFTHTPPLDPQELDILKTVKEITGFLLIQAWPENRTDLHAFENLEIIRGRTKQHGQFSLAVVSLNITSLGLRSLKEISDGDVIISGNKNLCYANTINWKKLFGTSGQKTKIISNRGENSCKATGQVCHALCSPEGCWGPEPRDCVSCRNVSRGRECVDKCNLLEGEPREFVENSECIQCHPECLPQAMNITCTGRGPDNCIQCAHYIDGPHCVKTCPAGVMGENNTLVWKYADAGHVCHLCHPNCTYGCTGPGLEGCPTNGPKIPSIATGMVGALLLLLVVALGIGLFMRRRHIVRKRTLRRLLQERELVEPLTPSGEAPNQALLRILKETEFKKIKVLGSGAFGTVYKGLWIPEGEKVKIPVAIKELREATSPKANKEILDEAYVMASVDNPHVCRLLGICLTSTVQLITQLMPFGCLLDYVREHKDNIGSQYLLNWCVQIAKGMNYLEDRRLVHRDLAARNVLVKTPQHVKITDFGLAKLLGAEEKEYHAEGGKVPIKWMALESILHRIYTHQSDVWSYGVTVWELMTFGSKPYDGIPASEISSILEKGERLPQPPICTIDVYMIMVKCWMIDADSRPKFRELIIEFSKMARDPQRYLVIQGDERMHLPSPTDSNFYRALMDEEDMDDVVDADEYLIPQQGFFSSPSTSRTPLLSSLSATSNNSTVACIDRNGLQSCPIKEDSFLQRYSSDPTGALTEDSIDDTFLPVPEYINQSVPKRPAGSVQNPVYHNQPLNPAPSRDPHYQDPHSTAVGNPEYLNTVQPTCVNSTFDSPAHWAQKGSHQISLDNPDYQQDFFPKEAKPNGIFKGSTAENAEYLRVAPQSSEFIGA

With `CC(C)C[C@@H]1NC(=O)[C@H](CC(C)C)NC(=O)[C@@]23C(=O)N[C@@H](Cc4ccccc4)C2[C@H](C)[C@@]2(C)O[C@H]2C3/C=C/CC/C=C/CNC1=O` (stereo not given in full), the composite z-score in assay [1] was 1.54; in assay [5], 2.01; in assay [7], -0.26; in assay [8] it was 0.413; in assay [9] it was 1.08; in assay [10], -0.0697. Besides, the composite z-score in assay [11] was 1.05; in assay [12], -0.233; in [13], -0.406; in [15], 0.707; in assay [16], 0.516; in assay [17], 0.543. Besides, the composite z-score in assay [18] came out at 0.998; in assay [19] it was 1.19; in assay [20], 1.38. Besides, the z-score was -0.833 (inactive) in assay [2]; -2.66 (inactive) in assay [3]; -1.74 (inactive) in assay [4]; 0.194 (inactive) in [6]; -0.218 (inactive) in assay [14].

For `O=C1O[C@H](c2ccccc2)[C@H](c2ccccc2)N2[C@H]1[C@@H](C(=O)Nc1nc3ccccc3s1)[C@]1(C(=O)Nc3ccc(C#CC4=CCCCC4)cc31)[C@H]2c1ccccc1OCCO`, the composite z-score in assay [1] is 1.56; in [5], 2.35; in [7], -0.0778; in [8] it was 1.53; in assay [9] it was 1.1; in assay [10], 0.0564. In addition, the composite z-score in [11] is 1.51; in assay [12] it was -0.0804; in assay [13], -0.262; in assay [15], 1.14; in [16], 1.02; in [17] it was 0.516. The composite z-score turned out to be 1.27 in assay [18], 0.574 in [19] and 0.345 in [20]. For the same compound, the z-score was 2.17 (inactive) in [2]; 1.82 (inactive) in assay [3]; 4.5 (inactive) in assay [4]; -0.0227 (inactive) in assay [6]; -1.69 (inactive) in assay [14].

As for `CCCCO[C@H]1C[C@H]2C(Br)=C[C@@]1(CO)C(=O)[C@]21CO1`, the composite z-score was 0.638 in [1]; -0.0735 in [5]; -0.341 in [7]; 0.648 in assay [8]; 0.237 in assay [9]; -0.109 in [10]. The composite z-score was -0.145 in [11]; -0.482 in assay [12]; -1.04 in [13]; 0.136 in assay [15]; -0.243 in assay [16]; 0.156 in assay [17]. Also, the composite z-score in [18] worked out at 0.184; in assay [19], 0.308; in assay [20], 0.363. Also, the z-score in assay [2] is -1.48 (inactive); in [3] it was -2.1 (inactive); in assay [4], -1.29 (inactive); in [6] it was 2.62 (inactive); in assay [14], -1.53 (inactive).

For the compound `CO[C@H]1COC(=O)[C@@H](Cc2ccccc2)NC(=O)[C@@H](C)COC(=O)CC=C[C@@H]1C`, the composite z-score in [1] was 0.633; in assay [5], -1.09; in [7] it was -0.202; in assay [8], 1.48; in assay [9], 0.269; in [10], -0.096. Besides, the composite z-score in [11] was 0.318; in [12] it was -0.63; in [13] it was -1.46; in assay [15], 0.42; in assay [16] it was -0.0524; in assay [17], 0.954. Besides, the values for the composite z-score in assay [18], in assay [19] and in [20] were 0.439, 0.913 and 1.31, respectively. The z-score in assay [2] is -0.236 (inactive); in assay [3], -0.669 (inactive); in [4], -0.555 (inactive); in assay [6] it was 0.395 (inactive); in assay [14], 0.105 (inactive).

Regarding `C=CC[C@]1(C(=O)OC)N=C(c2ccc(OCCCO)cc2)O[C@H]1c1ccccc1CN=[N+]=[N-]`, the composite z-score in assay [1] is 0.828; in [5] it was 1.37; in [7] it was 0.4; in assay [8], -0.101; in [9], -0.823; in assay [10] it was -0.0828. The composite z-score in assay [11] is 0.212; in [12], 1.21; in assay [13], 1.44; in assay [15], -0.404; in [16], -0.52; in assay [17], -0.493. Also, the results for the composite z-score in assay [18], in [19] and in assay [20] were -0.363, -0.795 and 1.31, respectively. For the same compound, the z-score is -0.664 (inactive) in assay [2]; -2.28 (inactive) in assay [3]; -0.723 (inactive) in assay [4]; 1.37 (inactive) in assay [6]; -1.4 (inactive) in [14].
